# Results taken from PubChem BioAssay (NCATS).
# Results filed as inconclusive are left out. Where a call stands in place of a potency, no number is given. Calls of active or inactive are those of the source. Unless noted, calls follow the shape of the dose curve; as a rule, active = well fitted curve in the direction sought with a large enough effect; inconclusive = small, poorly fitted or top-dose-only effect, or another doubt; inactive = no such curve, though single readings can be large; an effect the other way counts as inactive or inconclusive.
# Columns and labels:
# [1] = target: Peroxisome proliferator-activated receptor delta (Homo sapiens) (UniProt Q03181); test: qHTS assay for small molecule agonists of peroxisome proliferator-activated receptor delta signaling (AID 588534; calls by dose curve)
# How it was run: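 Reporter cells were plated and held 5 hrs at 37 C before compounds were added. After 18 hrs at 37 C, CCF4 dye was loaded for 2 hrs at RT and fluorescence measured.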
# [2] = qHTS assay for small molecule antagonists of retinoid X receptor alpha signaling (AID 588546); conditions: HEK293T RXRa-UAS-bla, beta-lactamase ratio, antagonist mode; measured here: W530 green channel, cytotoxicity proxy;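 also: cells stimulated with 9-cis-retinoic acid as agonist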
# How it was run: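 Beta-lactamase reporter inhibition, read as CCF4 fluorescence ratio (ex 405, em 460/530 nm) after 2 h at RT. HEK293T UAS-bla cells, 2500/well, were stimulated with 9-cis-RA at 500 or 100 nM final alongside test compound for 18 h at 37 C.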
# [3] = qHTS assay for cell viability of HEK293 cells (AID 743288); conditions: ATP luminescence (CellTiter-Glo), 18 h; max response: stronger effect = lower value; also: nearly all actives have a fitted effect of over 50% in size
# How it was run: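 Environmental chemicals tested in qHTS format against parental HEK293 cells; 18 h treatment, 37 C; read-out ATP luminescence (CellTiter-Glo), 30 min RT development.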
# CP194 = test: qHTS profiling for inhibitors of Plasmodium falciparum proliferation (AID 504749); also: nearly all actives have a fitted effect of over 60% in size; also: potency is read from the fitted curve at half-maximal effect; conditions: P. falciparum in erythrocytes, SYBR Green DNA, 72 h; series mostly up to 28.7 µM
# How it was run: (§1)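 Readout was DNA-dye fluorescence from lysed cultures, ex 485/em 535 nm. Parasitized red cells had grown 72 h with compound; data scaled between 0.29 uM artemisinin and DMSO wells and corrected using vehicle-only plates.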
# CP203 = test: as above; conditions: P. falciparum in erythrocytes, SYBR Green DNA, 72 h; series mostly up to 28.7 µM
# How it was run: as §1
# CP217 = test: as above; conditions: P. falciparum in erythrocytes, SYBR Green DNA, 72 h; series mostly up to 28.7 µM
# How it was run: as §1
# CP247 = test: as above; conditions: P. falciparum in erythrocytes, SYBR Green DNA, 72 h; series mostly up to 28.7 µM
# How it was run: as §1
# CP262 = test: as above; conditions: P. falciparum in erythrocytes, SYBR Green DNA, 72 h; series mostly up to 28.7 µM
# How it was run: as §1
# CP266 = test: as above; conditions: P. falciparum in erythrocytes, SYBR Green DNA, 72 h; series mostly up to 28.7 µM
# How it was run: as §1
# CP297 = test: as above; conditions: P. falciparum in erythrocytes, SYBR Green DNA, 72 h; series mostly up to 28.7 µM
# How it was run: as §1
# CP335 = test: as above; conditions: P. falciparum in erythrocytes, SYBR Green DNA, 72 h; series mostly up to 28.7 µM
# How it was run: as §1
# DFO2036 = test: as above; conditions: P. falciparum in erythrocytes, SYBR Green DNA, 72 h; series mostly up to 28.7 µM
# How it was run: as §1
# DIV30 = test: as above; conditions: P. falciparum in erythrocytes, SYBR Green DNA, 72 h; series mostly up to 28.7 µM
# How it was run: as §1
# HB3 = test: as above; conditions: P. falciparum in erythrocytes, SYBR Green DNA, 72 h; series mostly up to 28.7 µM
# How it was run: as §1
# N140 = test: as above; conditions: P. falciparum in erythrocytes, SYBR Green DNA, 72 h; series mostly up to 28.7 µM
# How it was run: as §1
# PAD = test: as above; conditions: P. falciparum in erythrocytes, SYBR Green DNA, 72 h; series mostly up to 28.7 µM
# How it was run: as §1
# PC26 = test: as above; conditions: P. falciparum in erythrocytes, SYBR Green DNA, 72 h; series mostly up to 28.7 µM
# How it was run: as §1
# CP256 = test: as above; conditions: P. falciparum in erythrocytes, SYBR Green DNA, 72 h; series mostly up to 28.7 µM
# How it was run: as §1
# CP265 = test: as above; conditions: P. falciparum in erythrocytes, SYBR Green DNA, 72 h; series mostly up to 28.7 µM
# How it was run: as §1
# ICS = test: as above; conditions: P. falciparum in erythrocytes, SYBR Green DNA, 72 h; series mostly up to 28.7 µM
# How it was run: as §1
# Peroxisome proliferator-activated receptor delta (Homo sapiens), sequence (Q03181 whole entry, looked up): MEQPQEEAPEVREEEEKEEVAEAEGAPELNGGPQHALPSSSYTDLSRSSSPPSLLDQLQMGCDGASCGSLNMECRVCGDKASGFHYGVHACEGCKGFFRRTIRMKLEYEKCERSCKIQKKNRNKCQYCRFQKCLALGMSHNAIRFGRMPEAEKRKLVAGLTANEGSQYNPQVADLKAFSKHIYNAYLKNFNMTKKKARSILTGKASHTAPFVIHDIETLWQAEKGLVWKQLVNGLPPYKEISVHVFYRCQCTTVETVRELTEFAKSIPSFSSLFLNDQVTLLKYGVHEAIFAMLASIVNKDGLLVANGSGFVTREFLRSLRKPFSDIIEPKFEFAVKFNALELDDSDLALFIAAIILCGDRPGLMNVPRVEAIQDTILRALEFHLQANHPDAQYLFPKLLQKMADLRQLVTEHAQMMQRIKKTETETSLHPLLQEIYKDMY
Compound,outcome [1],max response [2],max response [3],Potency (CP194),Potency (CP203),Potency (CP217),Potency (CP247),Potency (CP262),Potency (CP266),Potency (CP297),Potency (CP335),Potency (DFO2036),Potency (DIV30),Potency (HB3),Potency (N140),Potency (PAD),Potency (PC26),Potency (CP256),Potency (CP265),Potency (ICS)
CC(C)=CC1C(C(=O)OCc2coc(Cc3ccccc3)c2)C1(C)C (stereo unspecified),inactive,-14.2%,0.368% (inactive),inactive,inactive,inactive,inactive,inactive,inactive,inactive,inactive,inactive,inactive,inactive,inactive,inactive,inactive,–,–,–
C=C1CC2C(CC[C@]3(C)C(=O)CCC23)[C@]2(C)C=CC(=O)C=C12 (stereo partly specified),–,–,–,inactive,inactive,inactive,inactive,inactive,inactive,inactive,–,inactive,inactive,inactive,inactive,inactive,inactive,inactive,inactive,inactive
CCC/C=C/C=C/C(=O)OC1/C(=C/C(=O)OC)CC2CC(C(C)O)OC(=O)CC(O)CC3CC(OC(C)=O)C(C)(C)C(O)(CC4C/C(=C/C(=O)OC)CC(/C=C\C(C)(C)C1(O)O2)O4)O3 (stereo unspecified),–,–,–,–,–,0.794 µM (active),2.82 µM (active),–,–,1.69 µM (active),1.9 µM (active),1.26 µM (active),1.07 µM (active),2.24 µM (active),1.12 µM (active),1.78 µM (active),0.953 µM (active),1.26 µM (active),1.41 µM (active),0.562 µM (active)
NC(Cc1ccc(Oc2cc(I)c(O)c(I)c2)c(I)c1)C(=O)O (stereo unspecified),–,–,–,inactive,inactive,inactive,–,inactive,inactive,inactive,inactive,–,inactive,inactive,–,inactive,inactive,inactive,inactive,inactive
CCN(CC)C(=O)N[C@@H]1C=C2c3cccc4[nH]cc(c34)C[C@H]2N(C)C1,–,–,–,–,inactive,–,–,–,inactive,–,–,inactive,8.49 µM (active),–,12.6 µM (active),–,12 µM (active),–,10 µM (active),8.91 µM (active)
CC(CO)NC(=O)C1C=C2c3cccc4[nH]cc(c34)CC2N(C)C1 (stereo unspecified),–,–,–,inactive,inactive,inactive,inactive,inactive,inactive,inactive,inactive,inactive,inactive,inactive,inactive,inactive,inactive,inactive,inactive,inactive
CN(C)C1C(=O)C(C(N)=O)C(=O)C2(O)C(=O)C3C(=O)c4c(O)cccc4C(C)(O)C3C(O)C12 (stereo unspecified),–,–,–,inactive,inactive,inactive,–,inactive,–,inactive,6.01 µM (active),–,–,–,inactive,–,inactive,inactive,inactive,2.82 µM (active)
CC(=O)Oc1ccc2c3c1OC1[C@@H](OC(C)=O)C=C[C@H]4[C@H](C2)N(C)CC[C@]314 (stereo partly specified),–,–,–,inactive,inactive,inactive,inactive,inactive,inactive,inactive,inactive,inactive,inactive,inactive,inactive,inactive,inactive,inactive,inactive,inactive
CCC(=O)OC1(c2ccccc2)CCN(C)CC1C (stereo unspecified),–,–,–,–,–,–,–,inactive,inactive,12 µM (active),–,–,inactive,inactive,–,inactive,–,–,–,inactive
CC(=O)O[C@H]1C[C@H](O[C@H]2[C@@H](O)CC(O[C@H]3[C@@H](O)C[C@H](O[C@H]4CC[C@@]5(C)[C@H](CC[C@@H]6[C@@H]5CC[C@]5(C)[C@@H](C7=CC(=O)OC7)CC[C@]65O)C4)O[C@@H]3C)O[C@@H]2C)O[C@H](C)[C@H]1O[C@@H]1O[C@H](CO)[C@@H](O)[C@H](O)[C@H]1O (stereo partly specified),–,–,–,inactive,–,inactive,inactive,inactive,inactive,inactive,inactive,inactive,inactive,inactive,inactive,inactive,–,inactive,inactive,inactive
O=C1CC2OCC=C3CN4CCC56c7ccccc7N1C5[C@H]2[C@H]3C[C@H]46 (stereo partly specified) (tested in a mixture with another compound),–,–,–,–,–,inactive,inactive,–,inactive,inactive,inactive,inactive,–,–,inactive,–,–,inactive,inactive,–
C[C@]12CCC3C(CCC4=C(Cl)C(=O)CC[C@@]43C)C1CCC2O (stereo partly specified),–,–,–,inactive,inactive,inactive,inactive,inactive,inactive,inactive,inactive,inactive,inactive,inactive,inactive,inactive,inactive,inactive,inactive,inactive
CN(C)[C@@H](Cc1ccccc1)c1ccccc1,–,–,–,inactive,inactive,inactive,10 µM (active),inactive,inactive,–,inactive,inactive,inactive,inactive,inactive,inactive,inactive,inactive,inactive,inactive
CC(C)CCC(=O)OC1CCC2C3CCC4=CC(=O)CC[C@]4(C)C3CC[C@]12C (stereo partly specified),–,–,–,inactive,inactive,–,–,inactive,inactive,inactive,–,–,inactive,–,–,–,–,7.94 µM (active),7.94 µM (active),7.94 µM (active)
CC1CC[C@@]2(NC1)OC1CC3C4CC[C@@H]5CC(O)CC[C@@]5(C)C4CC[C@]3(C)C1C2C (stereo partly specified),–,–,–,inactive,inactive,–,–,inactive,inactive,inactive,–,inactive,–,–,–,–,–,–,–,10 µM (active)
O=C1CC2OCC=C3CN4CC[C@]56c7ccccc7N1C5C2[C@H]3C[C@H]46 (stereo partly specified),–,–,–,–,–,–,inactive,–,–,–,5.36 µM (active),–,–,inactive,–,–,inactive,8.91 µM (active),–,inactive
CC(=O)[C@H]1CC[C@H]2C3CC[C@H]4C[C@H](O)CC[C@]4(C)C3CC[C@]12C (stereo partly specified),–,–,–,inactive,inactive,inactive,inactive,inactive,inactive,inactive,inactive,inactive,inactive,inactive,inactive,inactive,inactive,inactive,inactive,inactive
